Screening results: PubChem BioAssay, National Center for Advancing Translational Sciences (NCATS)
An excerpt weighted towards active compounds, which were near 18% of everything screened.
LDHA block – blocks human lactate dehydrogenase A | purified LDHA, NADH/diaphorase-resazurin fluorescence; hits give low values | 0.15% of 480,000 active | P00338 | AID 1347041 | activity change, % (values are at about 110 or 230 µM); in the data active means activity change below about -30%; inconclusive means mostly about -25% to -30%;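 further: plate controls were DMSO wells for no effect and wells without enzyme for full effect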
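Human LDH5 (2 nM) was incubated with 0.06 mM NADH and 0.2 mM pyruvate for 5 min at room temperature in Tris pH 7.4. Remaining NADH was coupled through diaphorase/resazurin, and resorufin fluorescence was read at 0 and 20 min.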
Gal4-VP16 FLuc – counter-screen for ROR gamma inhibitors: Gal4-VP16 reporter; Drosophila S2 Gal4-VP16 UAS-luciferase, luminescence, 20 h; Potency, µM (series often up to 53.6 µM), for inactives: at the top dose activity, negative = inhibition, usual class: inhibitors; 3.5% of 310,000 active; AID 2546;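 further: Gal4-VP16 expression switched on by copper sulfate through the metallothionein promoter; potency means the concentration at half of the fitted maximal effect; nearly all actives have a fitted effect of over 50% in size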
TDP1 cell noCPT – qHTS for Inhibitors of human tyrosyl-DNA phosphodiesterase 1 (TDP1): qHTS in cells in absence of CPT. 15% of 420,000 active. Potency, µM (doses to about 46.2 µM), without a hit: at the top dose activity change, negative = growth inhibition, actives largely listed as inhibitors. DT40 Tdp1-/- hTDP1 cells, no CPT, ATP luminescence, 48 h. AID 686978, 2013; further: potency means the concentration at half of the fitted maximal effect; nearly all actives have a fitted effect of over 55% in size
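Readout: luminescence from CellTiter-Glo after 30 min in the dark at RT. Cells: DT40 Tdp1-/- with stable hTDP1, 400/well. Exposure: compounds alone, ≥48 hr, 37 °C.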
RORgamma inh – ROR gamma (mouse) transcription inhibition; Drosophila S2 Gal4-RORgamma UAS-luciferase reporter, 20 h; Potency, µM (series often up to 53.6 µM), without a hit: at the highest dose activity change, negative = inhibition, most hits filed as inhibitors; P51450; 5.4% of 310,000 active; further: potency means the concentration at half of the fitted maximal effect; nearly all actives have a fitted effect of over 60% in size
Target sequence (P51450 whole entry, looked up, the tested form may be a part): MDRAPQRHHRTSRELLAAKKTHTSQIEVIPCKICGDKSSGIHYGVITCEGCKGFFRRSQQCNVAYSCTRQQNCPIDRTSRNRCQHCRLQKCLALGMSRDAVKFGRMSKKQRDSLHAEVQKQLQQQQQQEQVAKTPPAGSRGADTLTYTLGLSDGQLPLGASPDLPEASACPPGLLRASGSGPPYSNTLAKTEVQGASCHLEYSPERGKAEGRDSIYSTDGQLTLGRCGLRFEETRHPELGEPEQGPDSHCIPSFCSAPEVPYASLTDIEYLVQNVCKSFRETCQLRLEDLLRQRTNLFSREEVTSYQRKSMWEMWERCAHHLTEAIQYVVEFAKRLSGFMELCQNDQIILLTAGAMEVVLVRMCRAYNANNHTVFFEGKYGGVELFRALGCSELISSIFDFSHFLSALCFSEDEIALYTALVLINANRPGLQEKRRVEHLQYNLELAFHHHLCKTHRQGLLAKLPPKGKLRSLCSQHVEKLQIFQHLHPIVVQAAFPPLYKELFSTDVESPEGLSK
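Drosophila S2 cells stably expressing Gal4-DBD/mouse RORγ fusion under metallothionein promoter plus UAS-luciferase; compound 1 h, then 700 uM CuSO4 induction for 20 h at ambient temperature; inhibition read as reduced luminescence.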
TDP1 cell CPT – DT40-hTDP1 cell growth loss with CPT. Potency, µM (series often up to 46.2 µM), for inactives: at the highest dose activity change, negative = growth inhibition, actives largely listed as inhibitors. chicken DT40 Tdp1-/-;hTDP1 cells + 20 nM CPT, ATP luminescence, 48 h. 12% of 420,000 active; further: potency means the concentration at half of the fitted maximal effect; nearly all actives have a fitted effect of over 55% in size
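Cell growth measured by CellTiter-Glo luminescence after a minimum 48 h, 37 C compound exposure with 20 nM CPT in Tdp1-knockout DT40 cells stably expressing hTDP1, seeded 400/well; qHTS titration format.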
IL1B secr inh – blocks inflammasome-driven IL-1 beta release. activity change, % at 57.5 µM. THP-1 LPS/ATP IL-1B secretion, AlphaLISA, 16 h; hits give low values. 4.7% of 360,000 active; in the data active means activity change below about -50%; inconclusive means mostly about -30% to -49%
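Secreted IL-1B measured by AlphaLISA bead assay after 16 h compound exposure of THP-1 cells; compounds (final up to 57.5 uM) added 1 h before LPS (250 ng/mL) and ATP (1.25 mM) stimulation; lower signal means less secretion.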
Active calls of the source: *; ? = inconclusive; / = no result shown; ! = not active in a repeat; [ ] = dose if it differs, or a comment. Unless noted, the call rests on the fitted dose curve; in most records, active means well fitted curve in the direction sought with a large enough effect; inconclusive means small, poorly fitted or top-dose-only effect, or another doubt; inactive means no such curve, though single readings can be large; an effect the other way counts as inactive or inconclusive. Unless noted, on the % scale 0 is the no-effect control and ±100 the full control effect.

SMILES	LDHA block	Gal4-VP16 FLuc	TDP1 cell noCPT	RORgamma inh	TDP1 cell CPT	IL1B secr inh
COc1ccc(CNC(=O)CC2CCN(C(=O)c3ccc4nc(-c5ccc(C)cc5)oc4c3)CC2)cc1	0.3	/	/	/	/	/
O=C(Nc1cccc(C(F)(F)F)c1)C1CCCN1S(=O)(=O)c1cccc2cccnc12 (stereo not given)	2.7	?	16.4µM*	?	23.1µM*	-7.4
Cc1[nH]nc2c1C(c1cc(Br)cs1)C(C#N)=C(N)O2 (stereo not given)	-3.4	7.08µM*	5.17µM*	0.708µM*	4.11µM*	-100.6*
CCCCCCN(CCCCCC)C(=O)Cc1c(-c2ccc(F)cc2)[nH]c2ccccc12	-8.2	-6.1%	13µM*	17.4%	9.44µM*!	-11.7
Cn1c(=O)n(Cc2ccccc2)c(=O)c2c1nc(Cl)n2Cc1ccccc1	-3.8	/	/	/	/	/
Cn1c(=O)cc(Nc2ccccc2)[nH]c1=O	-3.9	-0.5%	-17.6%	-25.0%[1.91 µM]	-16.2%	28.2
CC(=O)c1c(C)[nH]c(C2=NNC(=NC(C)(C)C)SC2)c1C	7.4	?	-13.2%	?	16.5%	-21.1
N#C/C(=C\c1ccc(Cl)s1)C(=O)NC1CC1	0.5	/	/	/	/	/
NS(=O)(=O)c1ccc(CCNC(=O)CN2C(=O)COc3ccc(S(=O)(=O)N4CCCC4)cc32)cc1	0.9	-2.9%	4.2%	2.0%	-6.6%	5.3
CC1OC(n2cc(F)c(=O)[nH]c2=O)C(O)C1O (stereo not given)	/	-1.2%	3.66µM*	-19.8%	6.51µM*	/
Cn1c(=O)c2c(nc(NCCCO)n2Cc2cccc(C(F)(F)F)c2)n(C)c1=O	-5.9	-3.9%	14.6µM*	?	18.4µM*	11.1
CCc1ccc(N(Cc2cccs2)C(=O)c2cccs2)cc1	0.1	/	/	/	/	/
CN1CCN(c2ccc(CNC(=O)C3(C)Cc4c(-c5ccc6c(c5)OCO6)ccnc4O3)cc2)CC1 (stereo not given)	-6.4	/	14.6µM*	/	?	?
CCOc1cc(C#N)ccc1OC(=O)c1ccccc1OC	18.2	/	/	/	/	/
Cc1nn(Cc2ccc(Cl)c(Cl)c2)c(C)c1NC(=O)c1cc(CC(C)C)on1	-1.4	?	23.1µM*	?	18.4µM*	-2.5
O=C(CN1C(=O)c2ccccc2S1(=O)=O)c1ccc(OC(F)F)cc1	-4.9	10µM*	-12.5%	12.6µM*	-5.6%	-8.1
CCOc1cc(/C=C2/SC(=S)NC2=O)ccc1OC(=O)c1ccco1	-14.8	9.0%	11.6µM*	?	23.1µM*	-50.9*
CCOc1ccc(-c2nc(CN3CCCC(C(=O)N4CCOCC4)C3)c(C)o2)cc1 (stereo not given)	0.0	-21.2%	-3.4%	1.9%	-21.4%	42.3
CC1=C/C(=N\NC(=O)c2ccccc2)CC1	-5.7	?	1.3%	12.6µM*	1.0%	0.0
Cc1ccc(CC(=O)N(C)Cc2ccsc2)cc1	3.8	/	/	/	/	/
O=C(O)CCCc1ccc(Cl)c(Cl)c1	-1.9	/	/	/	/	/
O=C(CSc1nnc(-c2ccc(F)cc2)o1)N1CCCc2ccccc21	-5.8	/	18.4µM*	/	?	/
CCc1cc2c(=O)c(-c3nc4ccccc4n3C)coc2c(CN2CCN(C)CC2)c1O	-4.9	7.2%	-0.7%	1.3%	-0.2%	-3.6
CN(C)c1ccc(CNC(=O)C2(C)Cc3c(-c4cccc(C(N)=O)c4)ccnc3O2)cc1 (stereo not given)	2.6	/	?	/	14.6µM*	63.5
CC(C)C(=O)Nc1nc(-c2ccc3c(c2)CCN3C(=O)C2CC2)cs1	-6.7	16.0%	13µM*	14.5%	11.6µM*	-12.1
CC(=O)Nc1ccc(C)cc1S(=O)(=O)N1CCCC1c1cccs1 (stereo not given)	1.1	/	/	/	/	/
O=C(NCc1ccccn1)c1cc(-c2ccc(Cl)cc2)oc1C(F)(F)F	2.3	0.8%	?	-4.1%	?	-20.9
CCN(CC)c1ccc(/C=C/c2cc(-c3ccccc3)c3ccccc3n2)cc1	1.7	1.3%	25.9µM*	-38.4%	-51.2%	34.1
CC(=O)NC(=S)Nc1cc(C(F)(F)F)ccc1N1CCOCC1	0.1	?	?	12.6µM*	-7.1%	-61.3*
Cc1occc1-c1nnc(SCC(N)=O)n1Cc1ccccc1	-8.1	1.0%	1.7%	-28.0%	1.0%	-19.2
